Screening results as filed in PubChem BioAssay.
Pol iota inh: blocks human DNA polymerase iota activity. Q9UNA4. Potency, µM (top dose mostly 115 µM), inactives show at the top dose activity, negative = inhibition, hits mostly inhibitors. 390,000 compounds, 1% hits. Pol iota fluorescent replication assay, 10 min; note: potency is the fitted concentration of half-maximal effect
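Pol iota at 10 nM preincubated 15 min with compounds at room temperature; reaction started with fluorescent substrate, 50 nM final. Fluorescence read kinetically at 0 and 10 min; buffer-only wells as negative control.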
PI5P4K alpha inh: blocks human PI5P4K alpha kinase activity; PI5P4Kalpha enzyme, ADP-Glo luminescence, 60 min; hits give low values; max response, %; 330,000 compounds, 1.2% hits; active = max response of -50% or lower; inconclusive = between -30% and -50%; inactive = -30% or higher; note: value at the top dose of about 77 µM; % is set by controls: 0 for no effect and ±100 for the full control effect
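Human PI5P4Kalpha with substrate in 0.038 M HEPES pH 7.4, 0.28 mM EGTA, 0.1% CHAPS, 5% DMSO; reaction started with 5 microM ATP (final), 60 min at room temperature. ADP formed read by ADP-Glo luminescence.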
Pol eta inh: inhibitors of human DNA polymerase eta. Q9Y253. recombinant Pol eta, fluorescent DNA replication assay. Potency, µM (titrated, usually from 114 µM), without a hit: top-dose activity change, negative = inhibition, usual class: inhibitors. 390,000 compounds, 1.2% hits. AID 588591; note: potency is the fitted concentration of half-maximal effect; % is set by controls: 0 for no effect and ±100 for the full control effect
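Fluorescent replication assay: 50 nM final substrate added after a 15 min room-temperature compound preincubation with 10 nM enzyme. Signal taken at 0 min and again at 10 min.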
WRN helicase inh: blocks human WRN helicase; Q14191; WRN helicase unwinding, fluorescent forked duplex, kinetic; Potency, µM (titrated, usually from 114 µM), for the others: top-dose activity change, negative = inhibition, usual class: inhibitors; 360,000 compounds, 0.46% hits; note: potency is the fitted concentration of half-maximal effect; % is set by controls: 0 for no effect and ±100 for the full control effect; nearly all actives have a fitted effect of over 55% in size
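Kinetic fluorescence helicase assay: unwinding of a quenched forked DNA duplex (100 nM final) with 2 mM ATP final raises red fluorescence (525/598 nm). Compounds sat 15 min at room temperature with 20 nM WRN beforehand.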
Pol kappa inh: blocks human DNA polymerase kappa activity. purified Pol kappa, fluorescent DNA synthesis assay, 10 min. 400,000 compounds, 0.53% hits. Potency, µM (series often up to 107 µM), without a hit: at the highest dose activity, negative = inhibition, most hits filed as inhibitors; note: potency is the fitted concentration of half-maximal effect; % is set by controls: 0 for no effect and ±100 for the full control effect
Target sequence (Q9UBT6 whole entry, looked up): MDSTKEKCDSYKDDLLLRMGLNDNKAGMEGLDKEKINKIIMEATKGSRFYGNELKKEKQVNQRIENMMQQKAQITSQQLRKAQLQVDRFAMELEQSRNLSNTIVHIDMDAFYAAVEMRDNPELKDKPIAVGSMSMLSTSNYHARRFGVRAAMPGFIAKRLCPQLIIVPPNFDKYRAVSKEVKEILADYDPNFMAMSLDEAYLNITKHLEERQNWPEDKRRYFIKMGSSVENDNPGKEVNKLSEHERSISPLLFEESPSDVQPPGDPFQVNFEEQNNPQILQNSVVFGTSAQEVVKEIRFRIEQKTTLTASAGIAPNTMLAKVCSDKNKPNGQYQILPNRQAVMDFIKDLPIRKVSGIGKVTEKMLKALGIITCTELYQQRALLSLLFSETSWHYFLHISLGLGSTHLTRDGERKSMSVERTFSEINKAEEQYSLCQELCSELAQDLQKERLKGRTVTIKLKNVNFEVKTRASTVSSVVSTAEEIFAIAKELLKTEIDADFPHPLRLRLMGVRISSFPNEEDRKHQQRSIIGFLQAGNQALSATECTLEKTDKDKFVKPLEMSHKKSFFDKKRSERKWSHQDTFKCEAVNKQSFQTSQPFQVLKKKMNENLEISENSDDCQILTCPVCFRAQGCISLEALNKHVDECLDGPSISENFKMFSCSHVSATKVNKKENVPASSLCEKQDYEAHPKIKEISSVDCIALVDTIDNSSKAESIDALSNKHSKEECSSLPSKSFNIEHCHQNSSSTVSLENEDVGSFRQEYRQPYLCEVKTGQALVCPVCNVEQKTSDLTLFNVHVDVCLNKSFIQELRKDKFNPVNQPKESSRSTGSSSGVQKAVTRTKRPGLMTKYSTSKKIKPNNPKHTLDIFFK
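First, compounds were pin-transferred onto 10 nM Pol kappa. After 15 min at room temperature, substrate was added to 50 nM final. Fluorescence was then measured kinetically at 0 and 10 min.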
POLB inh: blocks human DNA polymerase beta activity. P06746. AID 485314. Potency, µM (highest dose often 114 µM), for inactives: top-dose activity change, negative = inhibition, hits mostly inhibitors. 340,000 compounds, 1.3% hits. Pol beta primer extension/strand displacement, fluorescence kinetic; note: potency is the fitted concentration of half-maximal effect; % is set by controls: 0 for no effect and ±100 for the full control effect
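Enzyme-only controls used 10 nM Pol beta; buffer lacking enzyme served as negative control. Compound preincubated 15 min, then 50 nM substrate added; 0 and 10 min reads at room temperature.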
Active calls of the source: *; ? = inconclusive; . = no result given; ! = a repeat was not active; [ ] = dose if it differs, or a comment. Shown are actives, neighbours in structure and some others; about 2.8% of the full set was active somewhere. Unless noted, calls come from the whole dose curve; as a rule, active = well fitted curve in the direction sought with a large enough effect; inconclusive = small, poorly fitted or top-dose-only effect, or another doubt; inactive = no such curve, though single readings can be large; an effect the other way counts as inactive or inconclusive.

SMILES | Pol iota inh | PI5P4K alpha inh | Pol eta inh | WRN helicase inh | Pol kappa inh | POLB inh
O=C1Nc2ccc(S(=O)(=O)NCc3ccco3)c3cccc1c23 | 40µM* | ? | 20µM* | -15%[11.6 µM] | -43% | .
CCOc1cc(/C=N/Nc2nn3cnnc3c3ccccc23)ccc1O | ? | -3 | ? | -12%[11.6 µM] | -39% | ?
O=C(O)CCN1C(=O)/C(=C/c2ccc(-c3nc4ccccc4s3)o2)SC1=S | ? | -26 | 3.2µM* | ? | ? | 25µM*
Cc1cc(C)cc(NC(=O)c2c(C)oc3nc(C)nc(N4CCCC4)c23)c1 | 11% | . | -21% | . | -9% | ?
COc1cc(/C=N/Nc2ccc(S(N)(=O)=O)cc2[N+](=O)[O-])cc(OC)c1O | 40µM* | 2 | ? | -6%[11.6 µM] | -20% | ?
NC(Cc1cccc(-c2ccccc2CP(=O)(O)O)c1)C(=O)O (centres undefined) | 7%[58.9 µM] | . | 0%[57.1 µM] | . | -6%[60.1 µM] | 1%[57.1 µM]
N#C/C(=N\Nc1ccc(Cl)cc1)C(N)=S | -4% | ? | -16% | -5% | -27% | -20%
COc1ccc(/C=C/C(=O)c2c(O)cc(C)oc2=O)c(OC)c1 | ? | -10 | -7% | -9% | 4% | 31%
COc1ccc(OCC(=O)N/N=C2\CCCCc3ccccc32)cc1 | 30% | -63* | 5% | -9% | -14% | 6%
O=C1NC(c2ccccc2Cl)=N/C1=C/c1ccco1 | 28µM* | ? | -17% | -8%[11.6 µM] | ? | ?
CN(C)/C=C/C(=O)c1ccc2noc(-c3cccc(F)c3)c2c1 | -15% | -66* | -26% | -8% | 4% | 21%
COc1ccc(/C=C2/SC(=S)N(CC(=O)O)C2=O)cc1OCc1ccc(Cl)cc1 | -1% | -12 | ? | 56µM* | -4% | ?
O=C(/C=C\c1ccc2c(c1)OCO2)NC1CC(=O)N(c2ccc(F)cc2)C1 (centres undefined) | 19% | . | 1% | . | -3%[60.1 µM] | 28%
CC(=O)Nc1cccc(/C(C)=N/Nc2ccc(S(=O)(=O)Nc3ccccc3C(=O)O)cc2[N+](=O)[O-])c1 | ? | -72* | 22µM* | ? | -13% | .
COc1ccc(Cl)cc1NC(=O)N1CCN(S(=O)(=O)c2ccc3c(ccn3C)c2)CC1 | 3% | . | -7% | . | -10%[60.1 µM] | 4%
COc1ccc(NC(=O)COC(=O)C(NC(=O)c2ccc(C)cc2)C(C)C)cn1 (centres undefined) | 49% | 1 | -30% | -4% | -10% | .
O=C(CSc1nc(-c2ccccc2)nc2ccc(F)cc12)Nc1ccc(C(=O)O)cc1 | -6% | ? | ? | -21%[57.1 µM] | -14% | -10%
Cc1ccc(-n2nnnc2SCC(=O)NNC(=O)c2ccc([N+](=O)[O-])cc2)cc1 | ? | -7 | ? | -13%[57.1 µM] | ? | 5.6µM*
O=[N+]([O-])CC(=Nc1ccc(Cl)cc1)N/N=C\c1oc(O)c2ccccc12 | 71% | ? | 40µM* | -3%[11.6 µM] | -26% | 1%
CCOc1[nH]c(/N=C/c2ccco2)c(C#N)c1C#N | ? | ? | 14µM* | -20%[57.1 µM] | ? | 12%
Cc1ccccc1OCC(=O)OCc1cc(=O)n2nc(-c3cccs3)sc2n1 | ? | . | -15% | . | -21% | ?
CCCCC/C=C/C=C1/C(=O)C=C[C@@H]1C/C=C\CCCC(=O)O | . | . | . | . | 3.2µM*! | .
CC(C)CNC(=O)COC(=O)c1c2c(nc3ccccc13)/C(=C/c1cccs1)CC2 | ? | -20 | ? | -28%[57.1 µM] | -8% | 18µM*
CCCCNc1ncnc2oc(-c3ccco3)c(-c3ccco3)c12 | 71µM* | . | . | . | ? | .
CC(C)CCNC(=O)CN(Cc1ccco1)C(=O)c1snc(C(N)=O)c1N | 63% | -1 | 8% | -12% | -1% | 37%
SMILES | Pol iota inh | PI5P4K alpha inh | Pol eta inh | WRN helicase inh | Pol kappa inh | POLB inh
C=CC1=C(C)C2=NC1=CC1=NC(=CC3=NC(=CC4=NC(=C2)C(C)=C4CCC(=O)O)C(CCC(=O)O)=C3C)C(C=C)=C1C.[Zn] | . | . | . | . | 3.5µM* | .
O=C(Nc1ccc(-c2cn3cccnc3n2)cc1)c1cc(Br)ccc1Cl | -16% | . | -9% | . | -8% | ?
O=C(CCC(=O)Nc1ccccc1)N/N=C/c1ccncc1 | 9% | 1 | 7% | 8% | 9% | 20µM*
O=C(NNC(=O)c1cccc(-n2cccc2)c1)c1ccc(F)cc1 | 50µM* | -68* | 14µM* | ? | ? | .
Cc1ccc(SC[C@H](Cc2ccccc2)N2CC[C@@H](C(C)(C)C)CCC2=O)cc1 | 4% | . | . | . | -13% | .
COc1cc(/C=N/NC(=O)c2ccncc2)c([N+](=O)[O-])cc1OC | ? | 2 | -14% | -2% | 1% | 3%
O=C(Nc1ccc2c(c1)OCO2)c1cc2ncc(Br)cn2n1 | ? | ? | 3.5µM* | ? | -41% | 28µM*
COc1cc(N(C(C)=O)c2ccc(O)cc2)c2ncccc2c1 | . | -11 | 1% | -4% | . | .
CC(NC(=O)c1cccc(S(=O)(=O)N(C)C)c1)C1CC2CCC1C2 (centres undefined) | 19% | 7 | 8% | 12% | 2% | 2%
CC1(C)CC(=O)C2=C(C1)NC(SCC(=O)Nc1ccccc1)=C(C#N)C21CCCCC1 | 9% | -12 | -14% | -8%[57.1 µM] | -2% | ?
Cc1ccc(C(=O)Nc2sc3c(c2C(=O)O)CCCC3)o1 | 10% | 3 | -13% | -1% | 4% | -11%
O=[N+]([O-])c1ccccc1/C=N/n1c(-c2cccnc2)n[nH]c1=S | 18% | -3 | -8% | -27% | -13% | 3%
Cc1ccc(SCc2cc(=O)c3c(=O)n(-c4ccccc4)[nH]c3[nH]2)cc1 | 22µM* | -62* | -3% | ? | ? | 35µM*
O=C1C=C(Nc2ccccc2O)c2ccccc2C1=O | 32µM* | -17 | 25µM* | ? | -9% | 10%
CCOc1cc(/C=C2/C(=O)ON=C2C)cc(Br)c1O | -25% | -67* | ? | -7% | -6% | 3%
CCOc1ccc(NC(=O)CSc2nc3ccsc3c(=O)n2CCCCC(=O)O)cc1 | . | -65* | -99% | -4%[11.6 µM] | . | .
O=S(=O)(c1ccc(NC(=S)N/N=C/c2ccc(O)c(O)c2)cc1)N1CCOCC1 | 20µM* | -23 | -3% | -27% | ? | -27%
O=C1CC(c2ccco2)CC(O)=C1C=Nc1cc(Cl)cc(Cl)c1 (centres undefined) | ? | -29 | ? | ? | 71µM* | 40µM*
O=c1cc(-c2ccco2)oc2c1ccc1ccccc12 | 39% | -20 | ? | -28% | -9% | 18µM*
O=C(COc1ccccc1)NCC(c1ccc(Cl)cc1)N1CCCCC1 (centres undefined) | 9% | . | -21% | . | 1% | 10%
Cc1cccc(C(C)C)c1NC(=O)C1CCCN1S(=O)(=O)c1cccc2nsnc12 (centres undefined) | 18% | . | -16% | . | -18% | 6%
C#CCOCCOCCOCCNc1nc(N2CCN(C(=O)CCCCCCCCCCNC(=O)[C@@H](CCSC)n3cc(CCO)nn3)CC2)nc(N2CCN(C(=O)CCCCCCCCCCNC(=O)[C@H]([C@@H](C)CC)n3cc(CCCCCN)nn3)CC2)n1 | ? | -54* | ? | ? | -15% | .
c1ccc(Nc2c(-c3ccco3)nc3ccccn23)cc1 | 46% | -8 | -7% | 1% | -5% | 3%
